From paper PMC5540273 (PLoS ONE, 2017)

Tested on: T1, RSK1(Kin.Dom.2-C-terminal)
T1 construct: gene RPS6KA1
Settings: concentration: 1 μM, replicates: in singlicate; n = 1
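Note: KINOMEscan kinase panel screen.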

Structure (SMILES) | %Inh
CC(C)c1nc(-c2cccc(NS(=O)(=O)c3c(F)cccc3F)c2F)c(-c2ccnc(Nc3ccc(N4CCOCC4)nc3)n2)s1 [GSK2008607] | 12%
CC(=O)N1CCN(c2ccc(Nc3nccc(-c4sc(C(C)C)nc4-c4cccc(NS(=O)(=O)c5cccc(Cl)c5)c4)n3)cn2)CC1 [GSK1660437] | 0%
O=C(Nc1cccc(-c2nn3ncccc3c2-c2ccnc(Nc3ccccc3)n2)c1)c1c(F)cccc1F [GSK198271] | 5%
Cl.c1ccc(-c2ccc3c(Nc4ccc5[nH]ncc5c4)ccnc3c2)nc1 [GW440137] | 6%
Cn1cc(-c2[nH]c3cc(NC(=O)[C@H](N)C4CCCCC4)cc4c3c2C=NNC4=O)cn1 | 72%
CNC(=O)c1ccccc1Nc1nc(Nc2ccc(N3CCOCC3)cc2)ncc1Cl.Cl [GSK1576028] | 54%
c1ccc(-c2cnc3nccnn23)cc1 [AH20685] | 0%
CN(C)S(=O)(=O)c1cc(-c2ccc3nccc(-c4cccc(S(N)(=O)=O)c4)c3c2)cnc1N [GSK1669921] | 10%
COc1cccc(NC(=O)NC2CCN(c3ccnc(Nc4cc(OC)c(OC)c(OC)c4)n3)C2)c1 (centres unmarked) [GSK1379763] | 4%
C[C@@H](Oc1cc(-n2cnc3cc(-c4ccnc(NCCS(C)(=O)=O)c4)ccc32)sc1C(N)=O)c1ccccc1Cl [GSK907232] | 2%
Fc1ccc(-c2ncn(C3CCNCC3)c2-c2ccnc(Oc3ccc(-c4ccccc4)cc3)n2)cc1 [SB-245391] | 0%
COc1cccc(C(=O)Nc2cccc(Oc3ccc4nc(NC(=O)C5CC5)cn4n3)c2)c1 | 12%
Nc1ncc(-c2cccnc2)c2scc(-c3ccc4c(c3)CCN4C(=O)Cc3ccccc3)c12 [GSK683281] | 1%
Cc1occc1-c1ncc(OC[C@@H](N)Cc2c[nH]c3ccccc23)cc1-c1ccc2[nH]nc(C)c2c1.O=C(O)C(F)(F)F [GSK682037] | 0%
Nc1n[nH]c2cnc(-c3ccccc3)cc12 [SB-642124] | 0%
Cc1ccc(S(=O)(=O)Nc2ccc(Nc3nccc(Nc4cccc5[nH]ncc45)n3)cc2)cc1 [GSK581271] | 14%

Structure (SMILES) | %Inh
c1ccc(-c2n[nH]cc2Nc2ccnc3ccccc23)nc1 [GW694077] | 16%
COc1ccc(Nc2nccc(NCCNC(=O)c3cc4ccccc4s3)n2)cc1 [GSK1379896] | 0%
Cc1ccc(F)c(C(=O)Nc2cccc(-c3nn4ccccc4c3-c3ccnc(Nc4cccc(F)c4)n3)c2)c1F [GSK361061] | 7%
CC(C)(C)c1ccc2nccc(Nc3cccc(O)c3)c2c1 [GW856795] | 0%
COc1cc(Nc2ncc3c(C)nc(-c4cc5ccccc5[nH]4)n3n2)cc(OC)c1OC [GW869516] | 0%
COC(=O)Nc1nc2ccc(Oc3ccc(NC(=O)Nc4cc(C(F)(F)F)ccc4F)cc3)cc2n1C.Cl [GW692089] | 0%
CCCCc1nn2ncccc2c1-c1ccnc(Nc2ccc(N3CCN(C)CC3)cc2)n1 [GW684941] | 31%
O=C(O)C(F)(F)F.O=C(O)C(F)(F)F.O=c1[nH]ccc2nc(N[C@@H]3CCCNC3)nc(Nc3ccc(S(=O)(=O)N4CCOCC4)cc3)c12 [GSK2177277] | 75%
Cl.Cl.NCC(C(=O)Nc1cc(Br)c(-c2ccnc3[nH]ccc23)s1)c1ccccc1 (centres unmarked) [GSK1269851] | 0%
COc1ccc(-c2coc3ccc(-c4nnc(SCc5ccc(OC)c(C(F)(F)F)c5)o4)cc23)cc1 | 17%
COc1cccc(-c2ccc3c(NC(=O)C4CC4)n[nH]c3n2)c1 [SB-710903] | 0%
Oc1cc(Nc2ccnc3cc(I)ccc23)ccc1F [GW552771] | 29%
COc1cc2c(cc1OCCN1CCNCC1)ncc1c3ccc(C#N)cc3[nH]c21 | 12%
CCS(=O)(=O)c1ccc(OC)c(Nc2nccc(-c3c(-c4cccc(NC(=O)c5c(F)cccc5F)c4)nn4ncccc34)n2)c1 [GSK326180] | 0%
Cc1cccc(Nc2nc(N[C@H]3CCNC3)ncc2C(N)=O)c1.Cl [GSK2197149] | 31%

Tested on: T2, RSK2(Kin.Dom.1-N-terminal)
T2 construct: gene RPS6KA3
Settings: concentration: 1 μM, replicates: in singlicate; n = 1

Structure (SMILES) | %Inh
COc1cc(Nc2nccc(N3CCC(NC(=O)Nc4cccc(C(C)=O)c4)C3)n2)cc(OC)c1OC (centres unmarked) [GSK1379753] | 10%
CCn1c(-c2nonc2N)nc2c(C#CC(C)(C)O)ncc(OCCCCN)c21.O=C(O)C(F)(F)F.O=C(O)C(F)(F)F [GSK507274] | 19%
COc1cc(Nc2nccc(-c3c(-c4cccc(NC(=O)c5c(F)cccc5F)c4)nn4ncccc34)n2)cc(OC)c1OC [GSK327238] | 84%
O=C(Nc1n[nH]c2nc(-c3ccc(O)cc3)ccc12)C1CC1 [SB-710363] | 52%
O=c1[nH]cc(-c2ccc(N3CCOCC3)cc2)c2sc(-c3cn[nH]c3)cc12 [GSK2276055] | 23%
O=C(Nc1cccc(-c2nn3ccccc3c2-c2ccnc(Nc3cccc(F)c3)n2)c1)c1c(F)ccc(F)c1Cl [GSK357952] | 18%
CC(C)c1nc(-c2cccc(NS(=O)(=O)c3c(F)cccc3F)c2F)c(-c2ccnc(Nc3ccc(N4CCOCC4)nc3)n2)s1 [GSK2008607] | 41%
CC(=O)N1CCN(c2ccc(Nc3nccc(-c4sc(C(C)C)nc4-c4cccc(NS(=O)(=O)c5cccc(Cl)c5)c4)n3)cn2)CC1 [GSK1660437] | 0%
O=C(Nc1cccc(-c2nn3ncccc3c2-c2ccnc(Nc3ccccc3)n2)c1)c1c(F)cccc1F [GSK198271] | 0%
Cl.c1ccc(-c2ccc3c(Nc4ccc5[nH]ncc5c4)ccnc3c2)nc1 [GW440137] | 0%
Cn1cc(-c2[nH]c3cc(NC(=O)[C@H](N)C4CCCCC4)cc4c3c2C=NNC4=O)cn1 | 85%
CNC(=O)c1ccccc1Nc1nc(Nc2ccc(N3CCOCC3)cc2)ncc1Cl.Cl [GSK1576028] | 100%
c1ccc(-c2cnc3nccnn23)cc1 [AH20685] | 0%
CN(C)S(=O)(=O)c1cc(-c2ccc3nccc(-c4cccc(S(N)(=O)=O)c4)c3c2)cnc1N [GSK1669921] | 21%
COc1cccc(NC(=O)NC2CCN(c3ccnc(Nc4cc(OC)c(OC)c(OC)c4)n3)C2)c1 (centres unmarked) [GSK1379763] | 0%
C[C@@H](Oc1cc(-n2cnc3cc(-c4ccnc(NCCS(C)(=O)=O)c4)ccc32)sc1C(N)=O)c1ccccc1Cl [GSK907232] | 32%
Fc1ccc(-c2ncn(C3CCNCC3)c2-c2ccnc(Oc3ccc(-c4ccccc4)cc3)n2)cc1 [SB-245391] | 34%
COc1cccc(C(=O)Nc2cccc(Oc3ccc4nc(NC(=O)C5CC5)cn4n3)c2)c1 | 9%
Nc1ncc(-c2cccnc2)c2scc(-c3ccc4c(c3)CCN4C(=O)Cc3ccccc3)c12 [GSK683281] | 0%

Structure (SMILES) | %Inh
Cc1occc1-c1ncc(OC[C@@H](N)Cc2c[nH]c3ccccc23)cc1-c1ccc2[nH]nc(C)c2c1.O=C(O)C(F)(F)F [GSK682037] | 79%
Nc1n[nH]c2cnc(-c3ccccc3)cc12 [SB-642124] | 22%
Cc1ccc(S(=O)(=O)Nc2ccc(Nc3nccc(Nc4cccc5[nH]ncc45)n3)cc2)cc1 [GSK581271] | 15%
c1ccc(-c2n[nH]cc2Nc2ccnc3ccccc23)nc1 [GW694077] | 27%
COc1ccc(Nc2nccc(NCCNC(=O)c3cc4ccccc4s3)n2)cc1 [GSK1379896] | 0%
Cc1ccc(F)c(C(=O)Nc2cccc(-c3nn4ccccc4c3-c3ccnc(Nc4cccc(F)c4)n3)c2)c1F [GSK361061] | 4%
CC(C)(C)c1ccc2nccc(Nc3cccc(O)c3)c2c1 [GW856795] | 0%
COc1cc(Nc2ncc3c(C)nc(-c4cc5ccccc5[nH]4)n3n2)cc(OC)c1OC [GW869516] | 49%
COC(=O)Nc1nc2ccc(Oc3ccc(NC(=O)Nc4cc(C(F)(F)F)ccc4F)cc3)cc2n1C.Cl [GW692089] | 40%
CCCCc1nn2ncccc2c1-c1ccnc(Nc2ccc(N3CCN(C)CC3)cc2)n1 [GW684941] | 71%
O=C(O)C(F)(F)F.O=C(O)C(F)(F)F.O=c1[nH]ccc2nc(N[C@@H]3CCCNC3)nc(Nc3ccc(S(=O)(=O)N4CCOCC4)cc3)c12 [GSK2177277] | 99.7%
Cl.Cl.NCC(C(=O)Nc1cc(Br)c(-c2ccnc3[nH]ccc23)s1)c1ccccc1 (centres unmarked) [GSK1269851] | 24%
COc1ccc(-c2coc3ccc(-c4nnc(SCc5ccc(OC)c(C(F)(F)F)c5)o4)cc23)cc1 | 14%
COc1cccc(-c2ccc3c(NC(=O)C4CC4)n[nH]c3n2)c1 [SB-710903] | 0%
Oc1cc(Nc2ccnc3cc(I)ccc23)ccc1F [GW552771] | 13%
COc1cc2c(cc1OCCN1CCNCC1)ncc1c3ccc(C#N)cc3[nH]c21 | 54%
CCS(=O)(=O)c1ccc(OC)c(Nc2nccc(-c3c(-c4cccc(NC(=O)c5c(F)cccc5F)c4)nn4ncccc34)n2)c1 [GSK326180] | 0%
Cc1cccc(Nc2nc(N[C@H]3CCNC3)ncc2C(N)=O)c1.Cl [GSK2197149] | 31%
